# Hits are enriched below; roughly 6.3% of the tested compounds scored in any of these assays.
# MPTP block: inhibitors of mitochondrial permeability transition pore. isolated mouse mitochondria, Ca2+ swelling absorbance, 30 min. inhibition, % at 10 µM. 1.4% of 360,000 active;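 active = inhibition of 50% or more, scaled per plate between neutral and stimulator controls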;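 also: 0% = DMSO wells given calcium and 100% = 1 mM EGTA wells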
# TIM10 inh: growth inhibitors of TIM10 yeast strain; AID 463195; S. cerevisiae TIM10 strain growth, BacTiter-Glo luminescence, 24 h; inhibition, % at 10 µM; 1.4% of 330,000 active;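 active = inhibition of 40% or more at the single tested concentration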;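 also: wild-type TIM10 isogenic control strain grown at permissive 25 °C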
# Mdm2-MdmX inh: inhibitors of human Mdm2/MdmX interaction | O15151+Q00987 | SaOS-2 split-luciferase Mdm2/MdmX complementation, luminescence | inhibition, % at 8 µM | 3% of 330,000 active | AID 485346;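 active = inhibition of at least 50% at 8 µM in the primary screen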
# Target sequence (O15151 whole entry, looked up): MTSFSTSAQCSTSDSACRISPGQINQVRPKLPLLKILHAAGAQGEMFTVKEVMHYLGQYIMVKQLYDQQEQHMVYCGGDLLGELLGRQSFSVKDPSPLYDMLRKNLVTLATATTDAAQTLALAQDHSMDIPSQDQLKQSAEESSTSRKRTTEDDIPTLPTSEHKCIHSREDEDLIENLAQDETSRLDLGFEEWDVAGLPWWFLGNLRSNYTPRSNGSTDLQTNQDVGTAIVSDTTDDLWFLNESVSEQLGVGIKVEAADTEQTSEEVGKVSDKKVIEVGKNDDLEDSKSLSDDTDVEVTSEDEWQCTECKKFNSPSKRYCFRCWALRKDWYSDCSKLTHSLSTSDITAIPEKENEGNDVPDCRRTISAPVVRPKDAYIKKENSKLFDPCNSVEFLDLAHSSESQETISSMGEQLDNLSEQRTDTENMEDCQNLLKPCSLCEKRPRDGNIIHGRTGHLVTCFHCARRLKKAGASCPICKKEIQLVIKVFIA
# Target sequence (Q00987 whole entry, looked up): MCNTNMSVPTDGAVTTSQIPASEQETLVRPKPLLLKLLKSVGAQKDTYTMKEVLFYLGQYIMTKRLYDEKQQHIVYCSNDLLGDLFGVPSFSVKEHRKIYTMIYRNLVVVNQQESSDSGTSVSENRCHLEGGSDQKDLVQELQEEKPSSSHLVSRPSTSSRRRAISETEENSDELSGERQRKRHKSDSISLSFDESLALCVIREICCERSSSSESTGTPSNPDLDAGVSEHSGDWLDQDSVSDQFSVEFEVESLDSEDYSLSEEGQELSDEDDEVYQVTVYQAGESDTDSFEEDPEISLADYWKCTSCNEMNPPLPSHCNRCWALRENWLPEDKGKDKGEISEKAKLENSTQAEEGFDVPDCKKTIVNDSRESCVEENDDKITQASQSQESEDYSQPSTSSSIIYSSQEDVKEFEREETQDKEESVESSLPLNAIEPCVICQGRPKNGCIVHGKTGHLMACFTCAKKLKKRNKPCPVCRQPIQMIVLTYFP
# tim23-1 inh: tim23-1 yeast growth inhibition; S. cerevisiae tim23-1 growth, BacTiter-Glo luminescence, 24 h; inhibition, % at 20 µM; 1.3% of 330,000 active;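 active = growth inhibition of the mutant yeast at or above 50%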;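 also: temperature-sensitive mutant grown at 25 °C; plate controls were DMSO-treated mutant yeast for no effect and medium wells lacking yeast for full effect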
# tim10-1 inh: growth inhibitors of tim10-1 mutant yeast; AID 463190; S. cerevisiae tim10-1 ts strain growth, BacTiter-Glo, 24 h; 2.2% of 330,000 active; inhibition, % at 20 µM;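 active = inhibition of at least 40%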;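 also: mutant grown at 25 °C; 0% = DMSO wells with yeast and 100% = wells holding no yeast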
# Mdm2-MdmX conf: confirmation of human Mdm2/MdmX interaction inhibitors; shares compounds with Mdm2-MdmX inh; Mdm2-MdmX binding, luminescent assay; inhibition, % at 8 µM; 55% of 10,000 active; in the data active = inhibition above about 40%
# FLuc counter: inhibits full-length luciferase, flagging false Mdm2/MdmX hits; inhibition, % at 8 µM; shares compounds with Mdm2-MdmX inh; 77% of 6,200 active; SaOS-2 full-length luciferase counterscreen, luminescence; AID 504607;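 active = mean inhibition at 8 µM reaching about 37%, which flags the compound as non-specific, limit read from the data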;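 also: p53-null SaOS-2 cells with luciferase driven by a doxycycline-inducible promoter; compound on cells about two nights before reading with doxycycline added after day one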
# MPTP counter: mitochondrial membrane potential, counter-screen; shares compounds with MPTP block; isolated mitochondria, Rhodamine 123 fluorescence; inhibition, % at 10 µM; 78% of 5,000 active; in the data active = inhibition above about 22%;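 also: 0% = DMSO vehicle and 100% = positive control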
# MPTP abs DR: dose response confirmation of mitochondrial permeability transition pore inhibitors; shares compounds with MPTP block; isolated mitochondria swelling, absorbance; IC50, µM; 58% of 780 active; AID 651561; in the data active = IC50 below about 20 µM
# MPTP cs DR: active in counter-screen for permeability transition pore inhibitors; shares compounds with MPTP block; isolated mitochondria counterscreen, fluorescence read-out; IC50, µM; 49% of 780 active; AID 651564; in the data active = IC50 below about 80 µM
# * hit, by the source's call; / = no result given.
SMILES,MPTP block,TIM10 inh,Mdm2-MdmX inh,tim23-1 inh,tim10-1 inh,Mdm2-MdmX conf,FLuc counter,MPTP counter,others
O=c1c2ccccc2oc2ccc(-c3ccc4cc[nH]c4c3)cc12,0,5,-106,20,-4,/,/,/,
FC(F)(F)c1cnc(NNC(=S)Nc2ccccc2Cl)c(Cl)c1,55*,18,86*,22,20,22,/,89*,
O=C(Nc1ccccc1)NC1CCCCCCC1,15,6,-16,11,26,/,/,/,
CCOC(=O)[C@]12Cc3c(cc(OC)c(OC)c3OC)[C@H]1N(Cc1ccccc1)C(=O)c1cc(OC)ccc12,-2,/,/,/,/,/,/,/,
COc1ccc(NC(=S)NC(NC(=O)c2cccc(Cl)c2)C(Cl)(Cl)Cl)c([N+](=O)[O-])c1 (configuration not stated),92*,20,87*,18,24,72*,57*,51*,
CCCCCCc1cc2cc(C(=O)Nc3ccc(OC)cc3)c(=O)oc2cc1O,78*,-5,100*,-1,-1,34,/,2,MPTP abs DR=1.1*;MPTP cs DR=<2.5*
Cc1cc(C)n(-c2nnc(NCc3ccc(Cl)cc3)nn2)n1,0,24,-23,14,28,/,/,/,
O=C1NC[C@@H](CCCCN2C[C@H](Cc3ccc(O)cc3)N(CCc3ccccc3)C(=O)C2=O)N(CCC2CCCCC2)C1=O,-4,/,/,/,/,/,/,/,
CCCCCOc1ccc(Br)cc1/C(C)=N/NC1=NCCN1,93*,26,86*,18,27,67*,63*,24*,
CCOc1ccc(Nc2c3ccccc3nc3ccccc23)cc1,96*,-20,71*,-11,-41,45*,59*,85*,
FC(F)(F)c1cccc(N2CCN(C(=S)NC3CCCC3)CC2)c1,-3,34,9,14,15,/,/,/,
Cc1cccn2c(=O)c(/C=C(\C#N)C(=O)NC3CCS(=O)(=O)C3)c(Oc3ccccc3Cl)nc12 (configuration not stated),-3,1,21,20,16,/,/,/,
O=[N+]([O-])c1ccc2c(c1)C(=NO)c1cc(Cl)c(Cl)cc1-2,61*,/,/,/,/,/,/,36*,
COc1ccc(-c2sc3cc(OC)ccc3c2-c2ccc(OCCN3CCCCC3)cc2)cc1,4,/,/,/,/,/,/,/,
O=C(Nc1ccc(F)c(Cl)c1)Nc1csc2ccccc12,76*,-10,94*,-10,0,58*,35,68*,
C[C@@H]1CN([C@@H](C)CO)C(=O)CCCn2nncc2CO[C@H]1CN(C)S(=O)(=O)c1ccccc1C#N,-1,/,/,/,/,/,/,/,
CCN1C(=O)c2cccc3c(Cl)ccc(c23)C1=O,-5,5,11,13,23,/,/,/,
CCOC(=O)[C@H]1[C@H]2COc3ccc(Br)cc3[C@@H]2N2C(=O)CN(Cc3ccccc3)C(=O)[C@@]12C,-2,6,7,19,13,/,/,/,
CCC1Cc2[nH]c(=S)[nH]c(=O)c2C(c2ccc(Cl)cc2)O1 (configuration not stated),-1,/,/,/,/,/,/,/,
Nc1nc2ccccc2cc1C(=O)NCc1ccc(Cl)cc1Cl,67*,/,/,/,/,/,/,97*,
CCCc1nc2ccc(C)cn2c1Cc1ccc(OC)cc1C,-2,/,/,/,/,/,/,/,
Cc1ccc(NC(=O)Nc2nnc(-c3ccncc3)s2)cc1C,87*,6,94*,-2,-5,56*,23,79*,
COCc1[nH]nc2c1C(c1ccc(OC)cc1)C(C#N)=C(N)O2 (configuration not stated),-1,-3,27,26,9,/,/,/,
CCOC1=C2[C@@H](CN(S(=O)(=O)c3ccc(C)cc3)[C@H]2c2cccc3ccccc23)[C@H]2C(=O)NC(=O)[C@H]2C1,0,/,/,/,/,/,/,/,
O=C(N/N=C/c1ccccc1)c1[nH]c2ccc(Br)cc2c1-c1ccccc1,86*,27,63*,0,32,67*,83*,90*,
SMILES,MPTP block,TIM10 inh,Mdm2-MdmX inh,tim23-1 inh,tim10-1 inh,Mdm2-MdmX conf,FLuc counter,MPTP counter,others
CCOC(=O)c1sc(=S)n(C)c1NC(=O)c1ccc(C(C)(C)C)cc1,75*,19,61*,34,30,31,/,88*,
O=C(O)c1cc(N/N=C/c2c(O)ccc3ccccc23)ccc1Cl,0,-7,-71,21,19,/,/,/,
O=C(NC(Nc1ncc(S(=O)(=O)c2ccc([N+](=O)[O-])cc2)s1)(C(F)(F)F)C(F)(F)F)c1ccc(Cl)cc1,100*,8,97*,18,17,96*,30,87*,
Cc1cc(C)c2sc(N(CCCN(C)C)C(=O)c3ccc(S(=O)(=O)N(C)Cc4ccccc4)cc3)nc2c1,82*,27,93*,2,39,48*,69*,-12,MPTP abs DR=8.8*;MPTP cs DR=45*
CC(C)(C)c1ccc(C(O)CCCN2CCC(C(O)(c3ccccc3)c3ccccc3)CC2)cc1 (configuration not stated),92*,4,99*,-5,-9,88*,42*,-20,
Cc1ccc(C(C)C)c(OCC(=O)Nc2ccc3c(c2)nc(CCN2CCCCC2)n3C)c1,73*,19,99*,0,11,82*,60*,-20,MPTP abs DR=6.1*;MPTP cs DR=75*
O=C(Cc1ccc([N+](=O)[O-])cc1)OCc1ccc([N+](=O)[O-])cc1,1,-16,18,12,-1,/,/,/,
Cn1ncc(SCc2ccccc2)c(Cl)c1=O,58*,-3,52*,-22,-8,18,/,22*,
CC(=O)c1c(C)[nH]c(C(=O)CSc2ncnc3sc(-c4ccccc4)cc23)c1C,96*,28,51*,15,25,6,/,39*,
CCCCCCc1cc2cc(C(=O)OCC)c(=O)oc2cc1O,93*,30,64*,15,19,11,/,87*,
Oc1ccc(Nc2ccnc3cc(Cl)ccc23)cc1,1,-5,23,2,9,/,/,/,
CCCS(=O)(=O)NC(=O)C1(C)CCCN(C(=O)c2cc(C)nn2C(C)(C)C)C1 (configuration not stated),0,/,/,/,/,/,/,/,
COc1cc(NC(=O)CCn2c(=S)[nH]c3ccccc3c2=O)cc(OC)c1OC,1,/,/,/,/,/,/,/,
N=c1n(CCN2CCCCC2)c2ccccc2n1CC(O)COc1ccccc1 (configuration not stated),98*,-13,61*,-21,-17,38,81*,12,MPTP abs DR=18*;MPTP cs DR=68*

# Screens (PubChem BioAssay)
